From paper PMC7862700, “An all-to-all approach to the identification of sequence-specific readers for epigenetic DNA modifications on cytosine”

Columns and labels:
Experiment in all cases: DAPPL (digital affinity profiling via proximity ligation, sequencing); 10 mM Tris-HCl pH 7.5, 50 mM NaCl, 1 mM DTT, 4% glycerol, room temperature, 30 min; GST-TFs on glutathione beads, 16-mer random dsDNA library, 0.1% formaldehyde crosslink after washing; high values mean tight binding
FLI1 = molecular target: T1, FLI1 (Homo sapiens, UniProt Q01543 1-452); conditions: protein: recombinant; tags: N-terminal GST; dsDNA, one strand shown
T1 sequence: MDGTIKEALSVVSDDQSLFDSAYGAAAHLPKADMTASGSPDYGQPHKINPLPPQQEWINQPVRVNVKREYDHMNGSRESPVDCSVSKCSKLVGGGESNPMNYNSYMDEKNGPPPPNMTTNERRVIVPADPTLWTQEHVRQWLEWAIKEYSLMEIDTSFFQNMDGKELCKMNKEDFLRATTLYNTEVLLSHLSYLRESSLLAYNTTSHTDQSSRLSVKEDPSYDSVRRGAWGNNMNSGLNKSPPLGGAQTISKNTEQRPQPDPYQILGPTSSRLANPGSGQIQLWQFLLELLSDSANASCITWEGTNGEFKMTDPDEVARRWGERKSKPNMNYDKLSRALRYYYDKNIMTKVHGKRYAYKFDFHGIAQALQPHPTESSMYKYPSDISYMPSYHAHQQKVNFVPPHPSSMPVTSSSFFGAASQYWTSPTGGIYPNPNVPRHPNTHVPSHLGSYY
Method in brief: (§1)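 Yeast served to express human transcription factors as GST fusions, which were then captured on glutathione beads and labelled with DNA barcodes. Pooled with a tag-only sample, they were incubated with 200 nmole of a 16-mer random double-stranded DNA library for 30 min at room temperature in Tris/NaCl/DTT/glycerol buffer, washed, crosslinked with 0.1% formaldehyde, ligated by proximity, amplified by PCR and sequenced. Dividing each hexamer's read frequency for a factor by its frequency for the tag-only sample gives the binding signal.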

ELK1 = molecular target: T2, ELK1 (Homo sapiens, UniProt P19419 1-428); conditions: protein: recombinant; tags: N-terminal GST; dsDNA, one strand shown
T2 sequence: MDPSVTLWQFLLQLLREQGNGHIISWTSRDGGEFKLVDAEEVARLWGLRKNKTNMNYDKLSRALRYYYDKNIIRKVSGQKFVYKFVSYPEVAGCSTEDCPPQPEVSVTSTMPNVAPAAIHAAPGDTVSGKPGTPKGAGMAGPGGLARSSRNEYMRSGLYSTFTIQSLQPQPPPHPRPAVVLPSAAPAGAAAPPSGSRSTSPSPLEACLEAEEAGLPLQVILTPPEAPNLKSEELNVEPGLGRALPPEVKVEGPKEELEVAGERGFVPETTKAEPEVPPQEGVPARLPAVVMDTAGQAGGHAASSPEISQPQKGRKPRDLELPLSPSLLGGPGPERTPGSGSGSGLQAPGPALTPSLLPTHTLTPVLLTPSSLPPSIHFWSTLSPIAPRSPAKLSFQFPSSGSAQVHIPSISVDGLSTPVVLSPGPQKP
Method in brief: as §1

GABPA = molecular target: T3, GABPA (Homo sapiens, UniProt Q06546 1-454); conditions: protein: recombinant; tags: N-terminal GST; dsDNA, one strand shown
T3 sequence: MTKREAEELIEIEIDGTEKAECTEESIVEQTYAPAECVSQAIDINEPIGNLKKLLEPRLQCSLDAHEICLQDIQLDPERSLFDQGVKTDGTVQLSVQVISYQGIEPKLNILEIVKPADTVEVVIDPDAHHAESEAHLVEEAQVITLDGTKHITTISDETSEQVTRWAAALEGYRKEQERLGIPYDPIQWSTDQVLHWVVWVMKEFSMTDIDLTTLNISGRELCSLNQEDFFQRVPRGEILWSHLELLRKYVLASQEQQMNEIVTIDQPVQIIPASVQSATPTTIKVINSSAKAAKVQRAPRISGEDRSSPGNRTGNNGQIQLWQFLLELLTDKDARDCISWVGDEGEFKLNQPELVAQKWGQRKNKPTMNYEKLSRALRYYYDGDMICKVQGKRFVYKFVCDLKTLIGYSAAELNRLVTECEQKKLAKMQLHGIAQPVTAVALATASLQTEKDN
Method in brief: as §1

ERG = molecular target: T4, ERG (Homo sapiens, UniProt P11308 1-479); conditions: protein: recombinant; tags: N-terminal GST; dsDNA, one strand shown
T4 sequence: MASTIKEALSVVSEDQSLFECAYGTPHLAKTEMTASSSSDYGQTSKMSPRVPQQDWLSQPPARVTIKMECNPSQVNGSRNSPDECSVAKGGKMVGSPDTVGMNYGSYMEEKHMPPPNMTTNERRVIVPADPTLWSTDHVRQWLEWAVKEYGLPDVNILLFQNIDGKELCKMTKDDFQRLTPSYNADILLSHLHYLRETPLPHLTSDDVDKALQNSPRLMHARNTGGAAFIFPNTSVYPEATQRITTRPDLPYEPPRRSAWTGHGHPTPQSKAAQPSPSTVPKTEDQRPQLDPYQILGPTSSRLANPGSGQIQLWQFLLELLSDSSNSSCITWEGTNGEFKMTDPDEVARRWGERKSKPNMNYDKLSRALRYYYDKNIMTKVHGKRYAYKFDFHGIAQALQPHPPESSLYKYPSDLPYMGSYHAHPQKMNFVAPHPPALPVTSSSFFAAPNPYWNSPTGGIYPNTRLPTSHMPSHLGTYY
Method in brief: as §1

ELF1 = ELF1 (Homo sapiens, UniProt P32519 1-619); conditions: protein: recombinant; tags: N-terminal GST; dsDNA, one strand shown
Chain of ELF1 (P32519 whole entry): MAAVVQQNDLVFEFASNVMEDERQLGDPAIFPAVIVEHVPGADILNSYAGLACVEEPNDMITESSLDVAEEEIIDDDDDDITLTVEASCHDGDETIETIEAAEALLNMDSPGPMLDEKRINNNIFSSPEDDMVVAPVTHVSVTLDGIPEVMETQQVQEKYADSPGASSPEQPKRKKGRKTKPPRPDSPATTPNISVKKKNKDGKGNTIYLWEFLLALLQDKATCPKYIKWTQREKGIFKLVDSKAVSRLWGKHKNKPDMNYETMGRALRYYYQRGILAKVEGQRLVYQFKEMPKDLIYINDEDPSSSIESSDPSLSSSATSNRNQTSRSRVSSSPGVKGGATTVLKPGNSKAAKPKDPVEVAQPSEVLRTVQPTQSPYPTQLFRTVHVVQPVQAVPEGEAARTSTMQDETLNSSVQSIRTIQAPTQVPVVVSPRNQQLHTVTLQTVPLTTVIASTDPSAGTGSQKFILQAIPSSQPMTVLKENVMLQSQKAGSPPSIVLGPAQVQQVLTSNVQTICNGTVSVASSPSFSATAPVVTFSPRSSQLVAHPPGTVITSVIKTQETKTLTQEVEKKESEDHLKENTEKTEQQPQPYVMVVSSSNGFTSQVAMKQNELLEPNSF
Method in brief: as §1

EHF = molecular target: T5, EHF (Homo sapiens, UniProt Q9NZC4 1-300); conditions: protein: recombinant; tags: N-terminal GST; dsDNA, one strand shown
T5 sequence: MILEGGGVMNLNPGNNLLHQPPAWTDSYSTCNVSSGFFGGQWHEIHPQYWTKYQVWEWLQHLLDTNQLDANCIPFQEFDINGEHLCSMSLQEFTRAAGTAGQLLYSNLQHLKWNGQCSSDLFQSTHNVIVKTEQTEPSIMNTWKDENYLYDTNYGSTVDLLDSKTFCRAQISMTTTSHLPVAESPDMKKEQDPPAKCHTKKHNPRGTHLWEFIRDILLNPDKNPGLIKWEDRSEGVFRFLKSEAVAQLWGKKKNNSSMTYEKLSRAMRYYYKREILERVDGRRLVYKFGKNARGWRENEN
Method in brief: as §1

SPI1 = SPI1 (Homo sapiens, UniProt P17947 1-270); conditions: protein: recombinant; tags: N-terminal GST; dsDNA, one strand shown
Method in brief: as §1

SPIB = SPIB (Homo sapiens, UniProt Q01892 1-262); conditions: protein: recombinant; tags: N-terminal GST; dsDNA, one strand shown
Chain of SPIB (Q01892 whole entry): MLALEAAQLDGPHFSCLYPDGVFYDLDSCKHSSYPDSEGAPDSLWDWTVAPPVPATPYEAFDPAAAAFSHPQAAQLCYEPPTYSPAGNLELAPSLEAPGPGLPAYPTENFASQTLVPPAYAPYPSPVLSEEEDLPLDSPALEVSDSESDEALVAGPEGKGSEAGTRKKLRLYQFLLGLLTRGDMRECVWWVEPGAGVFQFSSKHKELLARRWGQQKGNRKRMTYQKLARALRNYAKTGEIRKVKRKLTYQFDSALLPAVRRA
Method in brief: as §1

ELK3 = molecular target: T6, ELK3 (Homo sapiens, UniProt P41970 1-407); conditions: protein: recombinant; tags: N-terminal GST; dsDNA, one strand shown
T6 sequence: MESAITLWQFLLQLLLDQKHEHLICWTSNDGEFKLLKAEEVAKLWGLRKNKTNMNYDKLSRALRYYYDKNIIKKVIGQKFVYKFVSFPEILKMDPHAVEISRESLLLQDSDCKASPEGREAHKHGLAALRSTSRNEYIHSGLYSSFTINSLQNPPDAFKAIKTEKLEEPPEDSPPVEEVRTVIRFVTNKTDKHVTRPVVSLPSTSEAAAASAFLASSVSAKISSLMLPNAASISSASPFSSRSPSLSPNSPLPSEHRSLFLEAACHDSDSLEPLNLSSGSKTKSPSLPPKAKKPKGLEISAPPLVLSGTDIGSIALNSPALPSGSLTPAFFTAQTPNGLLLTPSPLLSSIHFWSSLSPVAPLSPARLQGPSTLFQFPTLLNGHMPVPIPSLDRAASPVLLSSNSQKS
Method in brief: as §1

FEV = molecular target: T7, FEV (Homo sapiens, UniProt Q99581 1-238); conditions: protein: recombinant; tags: N-terminal GST; dsDNA, one strand shown
T7 sequence: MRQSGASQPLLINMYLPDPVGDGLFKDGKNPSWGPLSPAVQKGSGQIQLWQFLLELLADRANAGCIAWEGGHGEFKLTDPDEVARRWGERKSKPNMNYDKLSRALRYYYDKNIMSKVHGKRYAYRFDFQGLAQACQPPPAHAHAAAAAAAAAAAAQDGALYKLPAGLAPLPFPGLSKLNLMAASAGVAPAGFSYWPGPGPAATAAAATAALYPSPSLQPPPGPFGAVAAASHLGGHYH
Method in brief: as §1

ETV5 = ETV5 (Homo sapiens, UniProt P41161 1-510); conditions: protein: recombinant; tags: N-terminal GST; dsDNA, one strand shown
Chain of ETV5 (P41161 whole entry): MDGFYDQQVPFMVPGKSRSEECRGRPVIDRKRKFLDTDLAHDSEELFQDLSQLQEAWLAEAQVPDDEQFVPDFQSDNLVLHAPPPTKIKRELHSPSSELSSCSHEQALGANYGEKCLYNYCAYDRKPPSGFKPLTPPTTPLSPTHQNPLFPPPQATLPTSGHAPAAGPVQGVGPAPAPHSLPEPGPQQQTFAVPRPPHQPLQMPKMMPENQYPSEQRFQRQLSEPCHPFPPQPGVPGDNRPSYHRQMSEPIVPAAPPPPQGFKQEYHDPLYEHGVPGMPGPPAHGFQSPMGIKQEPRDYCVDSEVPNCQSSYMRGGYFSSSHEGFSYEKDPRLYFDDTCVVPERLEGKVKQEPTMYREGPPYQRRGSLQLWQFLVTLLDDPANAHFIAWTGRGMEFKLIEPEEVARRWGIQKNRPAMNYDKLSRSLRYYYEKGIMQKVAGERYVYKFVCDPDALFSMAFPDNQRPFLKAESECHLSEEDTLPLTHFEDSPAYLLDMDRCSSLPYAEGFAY
Method in brief: as §1

HSF1 = HSF1 (Homo sapiens, UniProt Q00613 1-529); conditions: protein: recombinant; tags: N-terminal GST; chain copies: 3; dsDNA, one strand shown
Chain of HSF1 (Q00613 whole entry): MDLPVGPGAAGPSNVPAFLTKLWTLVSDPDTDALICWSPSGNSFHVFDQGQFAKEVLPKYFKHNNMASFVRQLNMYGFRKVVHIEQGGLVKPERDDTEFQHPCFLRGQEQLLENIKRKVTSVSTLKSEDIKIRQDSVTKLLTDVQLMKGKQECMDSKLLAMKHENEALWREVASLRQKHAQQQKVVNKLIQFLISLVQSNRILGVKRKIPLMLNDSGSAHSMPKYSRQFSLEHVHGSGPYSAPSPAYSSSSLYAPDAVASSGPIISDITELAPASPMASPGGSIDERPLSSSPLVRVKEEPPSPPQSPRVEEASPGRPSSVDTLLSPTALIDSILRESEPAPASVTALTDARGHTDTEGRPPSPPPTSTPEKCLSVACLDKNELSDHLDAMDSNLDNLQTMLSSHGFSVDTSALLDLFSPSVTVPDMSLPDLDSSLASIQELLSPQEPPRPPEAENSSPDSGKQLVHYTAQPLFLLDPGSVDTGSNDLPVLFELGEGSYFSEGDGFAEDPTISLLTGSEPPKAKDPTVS
Method in brief: as §1

SPIC = molecular target: T8, SPIC (Homo sapiens, UniProt Q8N5J4 1-248); conditions: protein: recombinant; tags: N-terminal GST; dsDNA, one strand shown
T8 sequence: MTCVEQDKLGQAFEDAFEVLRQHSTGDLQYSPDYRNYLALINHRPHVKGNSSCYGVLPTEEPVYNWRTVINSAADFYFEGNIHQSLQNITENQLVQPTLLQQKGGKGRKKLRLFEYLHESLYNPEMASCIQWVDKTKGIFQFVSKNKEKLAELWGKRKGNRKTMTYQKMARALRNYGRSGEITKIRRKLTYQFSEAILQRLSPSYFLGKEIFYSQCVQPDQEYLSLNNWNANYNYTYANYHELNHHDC
Method in brief: as §1

ELF4 = ELF4 (Homo sapiens, UniProt Q99607 1-663); conditions: protein: recombinant; tags: N-terminal GST; dsDNA, one strand shown
Chain of ELF4 (Q99607 whole entry): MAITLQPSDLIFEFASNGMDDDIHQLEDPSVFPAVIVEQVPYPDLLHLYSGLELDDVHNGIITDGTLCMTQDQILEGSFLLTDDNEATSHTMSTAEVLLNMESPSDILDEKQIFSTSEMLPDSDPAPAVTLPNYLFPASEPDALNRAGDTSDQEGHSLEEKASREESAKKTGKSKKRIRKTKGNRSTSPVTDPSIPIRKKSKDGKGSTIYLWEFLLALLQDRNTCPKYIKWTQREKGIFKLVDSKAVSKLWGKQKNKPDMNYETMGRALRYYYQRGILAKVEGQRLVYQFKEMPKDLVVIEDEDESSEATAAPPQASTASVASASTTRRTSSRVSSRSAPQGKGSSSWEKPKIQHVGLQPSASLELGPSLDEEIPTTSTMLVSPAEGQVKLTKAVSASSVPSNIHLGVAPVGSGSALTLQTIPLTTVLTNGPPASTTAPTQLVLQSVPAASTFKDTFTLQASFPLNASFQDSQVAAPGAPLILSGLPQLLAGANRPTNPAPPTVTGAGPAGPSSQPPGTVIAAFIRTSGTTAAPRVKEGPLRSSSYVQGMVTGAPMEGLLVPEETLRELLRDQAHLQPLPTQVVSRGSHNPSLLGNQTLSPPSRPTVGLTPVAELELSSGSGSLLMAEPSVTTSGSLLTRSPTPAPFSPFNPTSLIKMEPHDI
Method in brief: as §1

ETV2 = molecular target: T9, ETV2 (Homo sapiens, UniProt O00321 1-342); conditions: protein: recombinant; tags: N-terminal GST; dsDNA, one strand shown
T9 sequence: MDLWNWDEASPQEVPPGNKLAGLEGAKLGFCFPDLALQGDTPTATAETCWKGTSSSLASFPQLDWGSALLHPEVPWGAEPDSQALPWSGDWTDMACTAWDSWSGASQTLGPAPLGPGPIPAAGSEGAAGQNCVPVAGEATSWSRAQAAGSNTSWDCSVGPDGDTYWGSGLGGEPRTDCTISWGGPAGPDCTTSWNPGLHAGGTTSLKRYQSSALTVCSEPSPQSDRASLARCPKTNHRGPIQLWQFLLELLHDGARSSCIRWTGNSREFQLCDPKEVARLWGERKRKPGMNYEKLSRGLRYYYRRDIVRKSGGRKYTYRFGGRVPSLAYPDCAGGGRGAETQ
Method in brief: as §1

CRX = CRX (Homo sapiens, UniProt O43186 1-299); conditions: protein: recombinant; tags: N-terminal GST; dsDNA, one strand shown
Chain of CRX (O43186 whole entry): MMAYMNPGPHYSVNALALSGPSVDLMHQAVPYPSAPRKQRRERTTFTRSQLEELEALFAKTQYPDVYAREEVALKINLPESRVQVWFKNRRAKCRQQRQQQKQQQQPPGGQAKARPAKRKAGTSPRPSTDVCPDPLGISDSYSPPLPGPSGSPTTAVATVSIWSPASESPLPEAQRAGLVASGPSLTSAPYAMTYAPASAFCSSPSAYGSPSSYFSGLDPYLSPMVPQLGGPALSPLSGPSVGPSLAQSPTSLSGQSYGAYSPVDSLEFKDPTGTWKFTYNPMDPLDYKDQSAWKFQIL
Method in brief: as §1

ETV1 = ETV1 (Homo sapiens, UniProt P50549 1-477); conditions: protein: recombinant; tags: N-terminal GST; dsDNA, one strand shown
Chain of ETV1 (P50549 whole entry): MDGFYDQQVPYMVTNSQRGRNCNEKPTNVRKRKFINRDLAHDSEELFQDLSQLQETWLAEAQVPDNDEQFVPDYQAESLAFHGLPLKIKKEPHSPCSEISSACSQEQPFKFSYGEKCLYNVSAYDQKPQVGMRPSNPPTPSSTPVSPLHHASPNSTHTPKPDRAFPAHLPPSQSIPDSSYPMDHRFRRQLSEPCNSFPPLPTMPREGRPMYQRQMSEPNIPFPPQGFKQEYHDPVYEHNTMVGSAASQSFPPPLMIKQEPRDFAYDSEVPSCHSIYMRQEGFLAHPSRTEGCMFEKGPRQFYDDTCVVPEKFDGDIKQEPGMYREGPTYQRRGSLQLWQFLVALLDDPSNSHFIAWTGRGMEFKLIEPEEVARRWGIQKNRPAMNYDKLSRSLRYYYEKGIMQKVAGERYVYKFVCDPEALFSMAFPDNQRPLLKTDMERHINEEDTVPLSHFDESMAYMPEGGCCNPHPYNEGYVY
Method in brief: as §1

ELF3 = molecular target: T10, ELF3 (Homo sapiens, UniProt P78545 1-371); conditions: protein: recombinant; tags: N-terminal GST; dsDNA, one strand shown
T10 sequence: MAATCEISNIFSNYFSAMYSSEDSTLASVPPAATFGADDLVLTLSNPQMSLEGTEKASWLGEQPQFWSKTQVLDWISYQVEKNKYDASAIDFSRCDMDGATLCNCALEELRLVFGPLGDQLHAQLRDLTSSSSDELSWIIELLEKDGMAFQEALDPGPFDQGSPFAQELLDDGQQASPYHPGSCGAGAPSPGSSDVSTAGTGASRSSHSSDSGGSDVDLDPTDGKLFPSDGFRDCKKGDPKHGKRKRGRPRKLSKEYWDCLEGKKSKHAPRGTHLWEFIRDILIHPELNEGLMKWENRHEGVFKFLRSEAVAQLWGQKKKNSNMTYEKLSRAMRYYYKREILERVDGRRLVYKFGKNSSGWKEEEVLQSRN
Method in brief: as §1

Sequence	binding signal (FLI1)	binding signal (ELK1)	binding signal (GABPA)	binding signal (ERG)	binding signal (ELF1)	binding signal (EHF)	binding signal (SPI1)	binding signal (SPIB)	binding signal (ELK3)	binding signal (FEV)	binding signal (ETV5)	binding signal (HSF1)	binding signal (SPIC)	binding signal (ELF4)	binding signal (ETV2)	binding signal (CRX)	binding signal (ETV1)	binding signal (ELF3)
GTACTA	1.16 fold enrichment (6-mer frequency, TF over GST control)	1.06 fold enrichment (6-mer frequency, TF over GST control)	1.12 fold enrichment (6-mer frequency, TF over GST control)	1.07 fold enrichment (6-mer frequency, TF over GST control)	1.19 fold enrichment (6-mer frequency, TF over GST control)	1.14 fold enrichment (6-mer frequency, TF over GST control)	1.02 fold enrichment (6-mer frequency, TF over GST control)	1.1 fold enrichment (6-mer frequency, TF over GST control)	1.02 fold enrichment (6-mer frequency, TF over GST control)	1.12 fold enrichment (6-mer frequency, TF over GST control)	1.14 fold enrichment (6-mer frequency, TF over GST control)	1.15 fold enrichment (6-mer frequency, TF over GST control)	1.11 fold enrichment (6-mer frequency, TF over GST control)	1.08 fold enrichment (6-mer frequency, TF over GST control)	1.21 fold enrichment (6-mer frequency, TF over GST control)	1.12 fold enrichment (6-mer frequency, TF over GST control)	1.13 fold enrichment (6-mer frequency, TF over GST control)	
CACAAA	1.06 fold enrichment (6-mer frequency, TF over GST control)	1.06 fold enrichment (6-mer frequency, TF over GST control)	1.12 fold enrichment (6-mer frequency, TF over GST control)	1.12 fold enrichment (6-mer frequency, TF over GST control)	1.13 fold enrichment (6-mer frequency, TF over GST control)	1.11 fold enrichment (6-mer frequency, TF over GST control)	1.13 fold enrichment (6-mer frequency, TF over GST control)	1.04 fold enrichment (6-mer frequency, TF over GST control)	1.19 fold enrichment (6-mer frequency, TF over GST control)	1.09 fold enrichment (6-mer frequency, TF over GST control)	1.11 fold enrichment (6-mer frequency, TF over GST control)	1.02 fold enrichment (6-mer frequency, TF over GST control)	1.07 fold enrichment (6-mer frequency, TF over GST control)	1.11 fold enrichment (6-mer frequency, TF over GST control)	1.09 fold enrichment (6-mer frequency, TF over GST control)		1.03 fold enrichment (6-mer frequency, TF over GST control)	1.1 fold enrichment (6-mer frequency, TF over GST control)
